Source: PubChem BioAssay (NCATS)
Activity calls are given as the source filed them. Calls follow the shape of the dose curve; as a rule, active = well fitted curve in the direction sought with a large enough effect (not every such curve was filed as active); inconclusive = small, poorly fitted or top-dose-only effect, or effect the other way, or another doubt; inactive = no such curve, though single readings can be large or run the other way.

Biological target: Pyruvate kinase PKM (Homo sapiens) (UniProt P14618)
Experiment: qHTS Assay for Activators of Human Muscle Pyruvate Kinase (AID 954)
Details: purified human muscle pyruvate kinase, luciferase-coupled luminescence, 1 h; series mostly up to 57.5 µM
Outline: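 A coupled luminescent readout tracked ATP made from ADP by purified PKM2. Final conditions included 0.1 nM enzyme, PEP and ADP at 0.5 and 0.1 mM, pH 7.2 imidazole buffer with BSA, and a one-hour room-temperature reaction.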

Sequence of Pyruvate kinase PKM (Homo sapiens) (P14618 whole entry, looked up): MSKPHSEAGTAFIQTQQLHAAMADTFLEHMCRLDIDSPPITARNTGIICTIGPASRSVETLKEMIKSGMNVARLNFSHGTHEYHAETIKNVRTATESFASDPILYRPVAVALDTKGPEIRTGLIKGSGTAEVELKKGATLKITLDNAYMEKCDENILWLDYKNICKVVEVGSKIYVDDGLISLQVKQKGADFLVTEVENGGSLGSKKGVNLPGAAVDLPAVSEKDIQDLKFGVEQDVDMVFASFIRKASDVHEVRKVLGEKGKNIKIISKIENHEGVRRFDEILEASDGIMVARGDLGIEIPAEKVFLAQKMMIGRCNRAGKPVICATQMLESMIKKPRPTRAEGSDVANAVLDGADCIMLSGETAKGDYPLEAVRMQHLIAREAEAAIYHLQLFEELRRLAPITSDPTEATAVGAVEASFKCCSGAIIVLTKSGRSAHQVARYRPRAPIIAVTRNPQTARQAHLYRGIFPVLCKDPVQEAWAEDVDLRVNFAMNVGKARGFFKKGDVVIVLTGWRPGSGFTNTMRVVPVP

| SMILES | outcome |
| --- | --- |
| CN(C)c1nc(N(C)C)nc(N(C)C)n1 | inactive |
| COc1nc(C)nc(Cl)c1NC1=NCCN1 | inactive |
| COc1cc2c(c(OC)c1OC)-c1ccc(OC)c(=O)cc1[C@@H](NC(C)=O)CC2 | inactive |
| CCOC(=O)C(C)(C)Oc1ccc(Cl)cc1 | inactive |
| O=C1N(c2ccccc2)c2ccccc2C1(Cc1ccncc1)Cc1ccncc1 | inactive |
| NC(=O)NO | inactive |
| CN(C)CCCN1c2ccccc2CCc2ccc(Cl)cc21 | inactive |
| Clc1ccc2c(c1)C(N1CCNCC1)=Nc1ccccc1O2 | inactive |
| Fc1ccc([C@@H]2CCNC[C@H]2COc2ccc3c(c2)OCO3)cc1 | inactive |
| O=C(CCCN1CCC(O)(c2ccc(Cl)cc2)CC1)c1ccc(F)cc1 | inactive |
| CS(=O)(=O)Nc1ccc([N+](=O)[O-])cc1Oc1ccccc1 | inactive |
| CN(Cc1cnc2nc(N)nc(N)c2n1)c1ccc(C(=O)N[C@@H](CCC(=O)O)C(=O)O)cc1 | inactive |
| Cc1ccc(C(=O)Nc2ccc(S(=O)(=O)O)c3cc(S(=O)(=O)O)cc(S(=O)(=O)O)c23)cc1NC(=O)c1cccc(NC(=O)Nc2cccc(C(=O)Nc3cc(C(=O)Nc4ccc(S(=O)(=O)O)c5cc(S(=O)(=O)O)cc(S(=O)(=O)O)c45)ccc3C)c2)c1 | inactive |
| O=C(Nc1ccc([N+](=O)[O-])cc1Cl)c1cc(Cl)ccc1O | inactive |
| Cc1cnc(C(=O)NCCc2ccc(S(=O)(=O)NC(=O)NC3CCCCC3)cc2)cn1 | inactive |
| NCCc1cnc[nH]1 | inactive |
| CCOC(=O)c1ncn2c1CN(C)C(=O)c1cc(F)ccc1-2 | inactive |
